The values that follow come from PubChem BioAssay (NCI).

The panel holds about 83,000 compounds, 20% with a hit somewhere; the sample as a whole holds those more often.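 Percent growth is the endpoint: 0 to 100 indicates growth inhibition (40 means 60% inhibition), 0 means no net growth, and negative values indicate cell death.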 Unmarked numbers belong to inactive results. Active and inactive are the calls of the source. How the source made its calls: active means growth percent below 10; inactive means the rest.

What all share (experiment): NCI-60 one-dose screen, 48 h (100 = growth as untreated, 0 = no growth, -100 = all killed)
What all share (settings): 10 µM unless noted

In test [1] the test system is NCI-H23 lung.
The subject of test [2] is NCI-H226 lung.
Test [3] relates to NCI-H322M lung.
Test [4] deals with HOP-62 NSCLC.
Test [5] relates to NCI-H460 lung.
The subject of test [6] is NCI-H522 lung.
In test [7] the test system is A549/ATCC NSCLC.
Test [8] has as its system 786-0 renal.
Test [9] deals with COLO 205 colon.
Test [10] concerns DU-145 prostate.
The subject of test [11] is MALME-3M melanoma.
In test [12] the test system is MDA-MB-231 breast.
The test system of test [13] is RXF 393 renal.
Test [14] relates to SF-268 CNS.
The subject of test [15] is SF-295 CNS.
The test system of test [16] is SF-539 CNS.
In test [17] the test system is UACC-257 melanoma.
The subject of test [18] is M14 melanoma.
For test [19], the system named is K-562 leukemia.

As for `COc1cc(C2C(C#N)=C(N)Oc3cc4c(cc32)OCO4)cc2c1OCO2` (centres undefined), the growth is 8.48% (active) in [1]; 0.662% (active) in test [2]; 44.8% in [3]; 28.2% in test [4]; 12.4% in test [5]; 5.81% (active) in test [6]. Further, the growth is 25.3% in test [7]; 31.1% in test [8]; -42.1% (active) in [9]; 6.37% (active) in [10]; 52.6% in [11]; 36.5% in test [12]. Further, the growth in [13] is -12.1% (active); in [14] it was 40.3%; in test [15], 9.43% (active); in test [16], 2.43% (active); in test [17], 66.4%; in test [18], -2.77% (active).
Regarding `Cc1cc(-c2ccccc2)on1`, the growth is 106% in test [1]; 99.4% in [2]; 90.5% in test [3]; 92.9% in [4]; 112% in [5]; 97.9% in test [6]. For the same compound, the growth is 104% in test [7]; 95.2% in [8]; 109% in [9]; 111% in test [10]; 102% in test [11]; 105% in test [12]. The growth is 119% in test [13]; 103% in test [14]; 100% in test [15]; 88.8% in [16]; 109% in test [17]; 105% in test [18].
Take `COc1ccc(C2NC(=O)c3cc4c(cc3N2)OCO4)cc1` (centres undefined): the growth was 8.1% (active) in test [1]; 5.1% (active) in test [2]; 50.4% in [3]; 27.8% in test [4]; 5.06% (active) in test [5]; -48.7% (active) in test [6]. Moreover, the growth in test [7] is 18.9%; in test [8] it was 37.1%; in test [9] it was -22.1% (active); in test [10], 7.04% (active); in test [11], 58.7%; in [12], 31.3%. Besides, the growth is -2.15% (active) in [13]; 39.6% in test [14]; -14% (active) in test [15]; 8.24% (active) in test [16]; 65.8% in [17]; -7.7% (active) in test [18].
For the compound `COc1cc(NC(=O)CSc2nc3ccc(Cl)cc3c(=O)n2-c2ccccc2)cc(OC)c1OC`, the growth was 102% in [1]; 91.2% in test [2]; 99.8% in test [3]; 85.5% in test [4]; 98.2% in test [5]; 84.8% in [6]. The growth in test [7] is 89%; in test [8], 92.1%; in test [9], 116%; in [10] it was 102%; in test [11] it was 88%; in test [12], 77.8%. The growth was 95% in [13]; 90.9% in test [14]; 87.5% in [15]; 93.9% in [16]; 102% in [17]; 94% in test [18].
As for `CC(C)(C)c1ccc(C(=O)Nc2sc3cc(O)ccc3c2C(N)=O)cc1`, the growth in test [1] is 88.3%; in test [2], 101%; in test [3] it was 86.2%; in test [4], 106%; in test [5], 51.2%; in test [6] it was 64.9%. Moreover, the growth was 82.5% in test [7]; 70.3% in test [8]; 57.2% in [9]; 69.7% in test [10]; 94% in test [11]; 76% in test [12]. Further, the growth in [13] was 70.6%; in test [14], 92.4%; in test [15] it was 63.5%; in test [16], 53.9%; in test [17] it was 95.2%; in test [18], 22.1%.
Consider `O=S1(=O)NCCN1CCNc1nccc(-c2c(-c3cccc(O)c3)nc3sccn23)n1`, for which the growth in test [1] is 104%; in test [2] it was 105%; in [3], 115%; in test [4], 115%; in [5] it was 107%; in test [6], 87.2%. Moreover, the growth was 106% in test [7]; 126% in test [8]; 42.4% in test [9]; 106% in [10]; 4.99% (active) in [11]; 86.8% in [12]. For the same compound, the growth in test [13] was 111%; in test [14], 116%; in [15], 93.2%; in test [16] it was 109%; in [17], 59.7%; in test [18], 20.8%.
Take `COc1cccc(-c2nc3sccn3c2-c2ccnc(NCCN3CCCN(C)S3(=O)=O)n2)c1`: the growth in test [1] is 104%; in [2] it was 78.9%; in test [3] it was 91.4%; in test [4] it was 111%; in test [5], 69.5%; in [6] it was 95.9%. For the same compound, the growth in [7] was 91.7%; in test [8], 73.3%; in test [9], 45.8%; in test [10] it was 74.2%; in test [11] it was 39.6%; in test [12], 84.9%. Moreover, the growth in test [13] was 74.6%; in test [14], 103%; in test [15], 96.8%; in [16], 92.5%; in test [17] it was 84.7%; in [18], 29.2%.
Regarding `O=C1/C=C/[C@@H](O)[C@@H]2C[C@@H](O)C[C@H]2/C=C/CCC[C@H]([C@@H](O)CO)O1`, the growth was 93% in [1]; 106% in test [2]; 91.9% in test [3]; 108% in [4]; 115% in test [5]; 92.8% in test [6]. The growth in [7] was 96.1%; in [8], 50.3%; in [10] it was 135%; in test [19], 95.2%; in [11], 64.4%; in test [12], 91.6%. Also, the growth in test [13] is 24.9%; in test [14] it was 60.8%; in test [15], 87.7%; in test [16] it was 74.3%; in test [17], 69.3%; in test [18], 68.8%.
